Screen size: about 300,000 compounds; about 4,000 (1.3%) were called active.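 The calls were made as follows: active = mean replicate score, as percent of positive control median, at least 50; inconclusive = mean below 50 but one replicate at or above 50; inactive = mean and every replicate below 50.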 Shown is part of a subset that was picked to be rich in actives.
assay: S. pyogenes SKKanGAS growth inhibitors in kanamycin, primary screen, streptokinase expression inhibitor project, SKKanGAS strain, BacTiter-Glo luminescence (AID 1662); conditions: 6 h, at 7.5 µM, stronger effect = higher value;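 also: strain carries kanamycin resistance gene driven by streptokinase promoter and grows in 40 µg/ml kanamycin; loss of luminescence reflects streptokinase promoter inhibition or plain growth inhibition; 0% = median of DMSO wells and 100% = positive control at its reference dose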

Row | SMILES | inhibition
1 | Cc1ccc(S(=O)(=O)N2CCC(C(=O)OCC(=O)N(C)c3ccccc3)CC2)cc1C | -2.14% (inactive)
2 | CC(C)C1N=C2c3ccccc3N=C(SCC(=O)c3ccc(O)c(O)c3)N2C1=O (centres undefined) | 19% (inactive)
3 | Cc1nc(NNC(=O)c2ccccc2)cc(-c2ccccc2)n1 | -2.12% (inactive)
4 | O=C(CSc1ccc(-c2ccc(Br)cc2)nn1)NCC1CCCO1 (centres undefined) | -6.3% (inactive)
5 | COc1ccccc1CCC(=O)OCC(=O)N1CCN(S(=O)(=O)c2ccc(C)cc2C)CC1 | -9.85% (inactive)
6 | OCc1ccc(-c2ccccc2)c(-c2ccccc2)c1 | -11.9% (inactive)
7 | O=C(O)c1ccccc1NC(=S)NC(NC(=O)c1ccccc1[N+](=O)[O-])C(Cl)(Cl)Cl (centres undefined) | -2.95% (inactive)
8 | N#Cc1c(-c2ccccc2)nc(SCc2cccc(C(F)(F)F)c2)[nH]c1=O | 67.4% (active)
9 | O=C(Nc1cccc(Cl)c1)Nc1nnc(-c2ccccc2)o1 | 5.48% (inactive)
10 | CC1(C)S[C@@H]2[C@H](N=CN3CCCCCC3)C(=O)N2[C@H]1C(=O)O | -7.68% (inactive)
11 | COc1ccccc1-c1nnc(NC(=O)c2ccc3ncsc3c2)o1 | 20% (inactive)
12 | COc1ccccc1N1CCN(c2ncnc3sc(C)c(-c4ccccc4)c23)CC1 | 35.4% (inactive)
13 | Cc1ccc(OCCCCc2c(C)n[nH]c2C)cc1 | 87.2% (active)
14 | COc1ccc(S(=O)(=O)N2CCCCC2)cc1NC(=O)c1cc([N+](=O)[O-])ccc1N1CCOCC1 | 12.2% (inactive)
15 | Cc1ccc(-c2noc(CNC(=O)c3ccoc3C)n2)cc1 | 0.278% (inactive)
16 | CCOc1[nH]n(-c2ccc(Cl)cc2)c(=O)c1C=Nc1ccc(O)cc1 | 2.84% (inactive)
17 | COc1ccc(Cl)cc1C(=O)NNC(=S)NC(=O)/C=C/c1ccco1 | 80.2% (active)
18 | COCc1c(C(=O)OCc2c(C)noc2C)oc2ccccc12 | 2.6% (inactive)
19 | Cc1ccc(C(=O)Nc2nc(N)n(-c3ccccc3)n2)cc1 | 5.73% (inactive)
20 | O=C(NCCS(=O)(=O)N1CCN(c2ccccc2)CC1)c1ccco1 | -0.162% (inactive)
21 | CCCn1c(C2CCCN2c2nc(-c3ccc(C)cc3)cs2)nc2cc(Cl)c(N3CCCCC3)cc21 (centres undefined) | 9.01% (inactive)
22 | O=C(Nc1cccc(-c2nc3ccccc3[nH]2)c1)c1ccc(C(=O)Nc2cccc(-c3nc4ccccc4[nH]3)c2)cc1 | 64% (active)
23 | COc1ccc(-c2cn[nH]c2-c2ccc(OC)cc2)cc1 | 75.3% (active)
24 | CCCOc1ccc(-c2nc(N)n[nH]2)cc1 | -0.246% (inactive)

Row | SMILES | inhibition
25 | CC(C)COC(=O)n1c(=O)oc2ccc(S(=O)(=O)N3CCCCC3)cc21 | -4.31% (inactive)
26 | COC(=O)N/N=C/c1ccc(/C=N/NC(=O)OC)cc1 | -10.9% (inactive)
27 | CC[C@H]1OC(=O)[C@H](C)[C@@H](O[C@H]2C[C@@](C)(OC)[C@@H](O)[C@H](C)O2)[C@H](C)[C@@H](O[C@@H]2O[C@H](C)C[C@H](N(C)C)[C@H]2O)[C@](C)(O)C[C@@H](C)[C@@H]2N[C@@H](COCCOC)O[C@H]([C@H]2C)[C@]1(C)O | 106% (active)
28 | CC1Cc2ccccc2N1S(=O)(=O)c1ccc(Cl)nc1 (centres undefined) | -1.93% (inactive)
29 | NCC(=O)c1cccc2ccc[n+]([O-])c12 | -3.82% (inactive)
30 | CSCCC(NC(=O)COc1ccccc1)C(=O)OCC(=O)c1cc2ccccc2o1 (centres undefined) | -0.0582% (inactive)
31 | COc1cccc(NC(=O)C2C(c3ccccc3)C2(Cl)Cl)c1 (centres undefined) | 31.8% (inactive)
32 | O=C(c1cc2ccccc2o1)N1CCN(c2cccc(C(F)(F)F)c2)CC1 | 0.601% (inactive)
33 | CCOc1cc(/C=C(\C#N)c2nc(-c3cccs3)c(NC(C)=O)s2)ccc1O | 109% (active)
34 | Cc1ccc(-c2ccc(=O)n(Cc3ccc(F)cc3Cl)n2)cc1 | 12.7% (inactive)
35 | Cn1cccc1C(C#N)c1ccccc1C#N (centres undefined) | 0.367% (inactive)
36 | Oc1ccc2ccccc2c1N=Nc1nccs1 | 106% (active)
37 | COc1ccc(Sc2nc(-c3ccccc3)ncc2OC)cc1 | 0.835% (inactive)
38 | COc1ccc(N=Nc2ccc(O)c(P(=O)(c3ccccc3)c3ccccc3)c2)cc1 | 41.2% (inactive)
39 | O=C(COC(=O)c1ccc(Oc2ccccc2)cc1)Nc1nnc(-c2ccccc2)o1 | 79.8% (active)
40 | CCOC(=O)c1ccc2c(c1)nc(SCC(=O)NC(C)C)n2CC | -3.36% (inactive)
41 | Cc1[nH]n(-c2cccc(Cl)c2)c(=O)c1-c1ccc(Cl)cc1 | 39.1% (inactive)
42 | N#C/C(=C(/O)Cc1cccc2ccccc12)c1nc2ccccc2s1 | 79.1% (active)
43 | COc1cc(-c2nnc(NC(=O)C3=COCCO3)o2)cc(OC)c1OC | 2.37% (inactive)
44 | O=C(CCn1c(=O)[nH]c2ccccc2c1=O)NCCCN1CCN(c2cccc(Cl)c2)CC1 | 2.26% (inactive)
45 | Cc1ccc(-n2ncc3c2CC(C)(C)CC3NC(=O)Cc2c(C)noc2C)cc1 (centres undefined) | -4.1% (inactive)
46 | O=C(N/N=C/c1cc([N+](=O)[O-])ccc1O)/C(=C\c1cccs1)NC(=O)c1ccccc1 | 83.5% (active)
47 | C/C(=N\NC(=O)c1ccoc1C)c1ccccc1O | 4.94% (inactive)
48 | C=C(C)COc1ccc(-c2n[nH]c(C)c2-c2ccccc2OC)c(O)c1 | 10.6% (inactive)

Row | SMILES | inhibition
49 | Clc1ccc(-c2cc(C3CCNCC3)[nH]n2)c(Cl)c1 | 7.25% (inactive)
50 | CN(C)CCN(Cc1ccccc1)S(=O)(=O)c1csc(C(N)=O)c1 | -1.24% (inactive)
51 | CCOC(=O)c1ccc(-c2ccc(C(=O)Nc3cccnc3)o2)cc1 | 3.97% (inactive)
52 | Oc1ccc(CN2CCN(c3ncccn3)CC2)cc1 | -0.583% (inactive)
53 | O=C(CCCO)N/N=C/c1cc(Br)ccc1O | -3.72% (inactive)
54 | O=C(O)c1cccc(N=NN2CCCCCC2)c1 | 5.53% (inactive)
55 | CCCc1cc(=O)[nH]c2nnc(SCC(=O)Nc3nnc(SCC)s3)n12 | 15.3% (inactive)
56 | CSc1ccc(CNC(=O)c2ccc(NC(=O)C3=CSCCO3)cc2)cc1 | -10.5% (inactive)
57 | CC(C)C(=O)Nc1nnc(SCC(=O)N2C(C)CCCC2C)s1 (centres undefined) | -1.25% (inactive)
58 | COc1ccc2nc(NC(=O)NC3CCCCC3)sc2c1 | -5.74% (inactive)
59 | O=C(CC1SC(=Nc2ccccc2F)N(CCN2CCOCC2)C1=O)Nc1ccc(F)cc1F (centres undefined) | -5.01% (inactive)
60 | CCOC(=O)c1c(-c2ccccc2)oc2cc(Br)c(O)c(C=O)c12 | 56.9% (active)
61 | O=C(Nc1nnc(-c2ccccc2)o1)c1cc(-c2cccs2)nc2ccccc12 | 92.3% (active)
62 | O=C(N/N=C/c1ccc([N+](=O)[O-])o1)c1cn(-c2ccccc2)nc1-c1ccc(F)cc1 | 85.5% (active)
63 | COCc1ccc(C(=O)NC2CC(C)(C)Cc3c2cnn3-c2ccc(C)cc2)o1 (centres undefined) | -6.03% (inactive)
64 | COC(=O)c1ccc(Oc2nc(Nc3ccc(F)cc3)nc(N3CCCC3)n2)cc1 | 18.8% (inactive)
65 | CC(=O)Nc1ccc(NC(=S)NC(=O)c2ccc([N+](=O)[O-])c(C)c2)cc1 | -0.0689% (inactive)
66 | N=c1c2c(-c3ccccc3)c(-c3ccccc3)n(Cc3ccccc3)c2ncn1CCCO | -1.98% (inactive)
67 | COc1cccc(NC(=O)CSc2nnc(Cc3ccc(OC)c(OC)c3)o2)c1 | -5.07% (inactive)
68 | COc1ccccc1NC(=O)CSc1nc2sc3c(c2c(=O)n1-c1ccccc1)CCN(C)C3 | -17% (inactive)
69 | CN(C)/N=C/c1cc(Cl)cc([N+](=O)[O-])c1O | 0.131% (inactive)
70 | CCn1cc(CCC(=O)NCc2ccc(F)cc2)c2ccccc21 | 0.859% (inactive)
71 | CN(c1ccccc1)S(=O)(=O)c1cc(C(=O)Nc2nc3ccccc3[nH]2)ccc1Cl | 58.3% (active)
72 | CCOc1ccc2nc(NC(=O)CSc3nc4c(c(=O)n(C)c(=O)n4C)n3CC)sc2c1 | 4.34% (inactive)

Row | SMILES | inhibition
73 | CN(c1ccccc1)S(=O)(=O)c1ccc(Cl)c(C(=O)NCCc2c[nH]c3ccccc23)c1 | 4.79% (inactive)
74 | CCCNC(=O)CCn1cc(-c2ccc(OC)cc2)nc1CCN | -0.358% (inactive)
75 | NC1=NC(=O)C(Cc2cccc(Cl)c2Cl)S1 (centres undefined) | -7.45% (inactive)
76 | O=C(C[n+]1ccccc1)N/N=C/c1ccc(O)cc1 | -9.65% (inactive)
77 | O=C(c1cccs1)N(Cc1cc2ccccc2[nH]c1=O)CC1CCCO1 (centres undefined) | -2.88% (inactive)
78 | Cc1cc(-c2ccc(C)c(S(=O)(=O)NC(C)Cc3ccco3)c2)on1 (centres undefined) | 2.44% (inactive)
79 | CC(=O)Nc1nc2ccccc2n1Cc1ccc(C)cc1 | 24.3% (inactive)
80 | Cc1ccc(-c2csc(N3CCN(c4cc5c(cc4Cl)nc(-c4ccncc4)n5CCOCCO)CC3)n2)cc1 | 47.5% (inactive)
81 | O=C(CSc1nc(O)c(Cc2ccccc2)c(=O)[nH]1)Nc1nc2c(s1)CCCC2 | 28.8% (inactive)
82 | COc1ccc2[nH]c(=O)c(CNc3ccc(C)c(C)c3)cc2c1 | 26.7% (inactive)
83 | CC1=NNC(=O)C1CCC(=O)N/N=C\c1cccc(Cl)c1 (centres undefined) | 4.3% (inactive)
84 | O=C(N/N=C/c1cc(Cl)cc([N+](=O)[O-])c1O)C(O)(c1ccccc1)c1ccccc1 | 94.7% (active)
85 | COc1cc(OC)cc(C(=O)NC(=S)N2CCN(c3ccc(C(F)(F)F)cc3[N+](=O)[O-])CC2)c1 | 86.6% (active)
86 | CC(=O)Nc1ccc(NC(=O)C(C)n2c3ccccc3c3nc(=O)cc(C)n32)cc1 (centres undefined) | 3.43% (inactive)
87 | Cc1[nH]n(-c2ccc(Cl)cc2)c(=O)c1/C=N/n1c(C)nc2ccccc2c1=O | 69.1% (active)
88 | O=C(N/N=C/c1ccc([N+](=O)[O-])o1)c1cccc(S(=O)(=O)N2CCOCC2)c1 | 5.79% (inactive)
89 | COc1ccc(C(=O)NC2CC2)cc1OC1CCN(Cc2cnn(C)c2)CC1 | 7.48% (inactive)
90 | O=C(OCC(=O)c1c[nH]c2ccccc12)c1cccc(O)c1 | -11.7% (inactive)
91 | O=C1c2ccccc2-c2ncnc3c(N4CCOCC4)cc(N4CCOCC4)c1c23 | 13.7% (inactive)
92 | COC(=O)CNC(c1ccccc1Cl)c1cc(Br)ccc1NC(=O)CCN1CCOCC1 (centres undefined) | -3.8% (inactive)
93 | CC(C)Cc1oc(C(=O)O)cc1CN | 4.13% (inactive)
94 | COc1cnc(-c2ccccn2)nc1Oc1ccc(C(C)(C)C)cc1 | 78.3% (active)

Reference: PubChem BioAssay AID1662 (Broad Institute, 2009)
